Bioassay records as filed in PubChem.
IL1B secr inh: inflammasome signaling inhibition, IL-1 beta readout | 360,000 compounds, 4.7% hits | THP-1 LPS/ATP IL-1B secretion, AlphaLISA, 16 h; active compounds read low | AID 743279 | activity change, % at 57.5 µM; in the data active = activity change below about -50%; inconclusive = mostly about -30% to -49%
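Secreted IL-1B measured by AlphaLISA bead assay after 16 h compound exposure of THP-1 cells; compounds (final up to 57.5 uM) added 1 h before LPS (250 ng/mL) and ATP (1.25 mM) stimulation; lower signal means less secretion.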
RORgamma inh: blocks mouse ROR gamma transcriptional activity; AID 2551; P51450; Potency, µM (titrated, usually from 53.6 µM), inactives show top-dose activity change, negative = inhibition, hits mostly inhibitors; 310,000 compounds, 5.4% hits; Drosophila S2 Gal4-RORgamma UAS-luciferase reporter, 20 h; also: potency is read from the fitted curve at half-maximal effect; nearly all actives have a fitted effect of over 60% in size
Target sequence (P51450 whole entry, looked up, the tested form may be a part): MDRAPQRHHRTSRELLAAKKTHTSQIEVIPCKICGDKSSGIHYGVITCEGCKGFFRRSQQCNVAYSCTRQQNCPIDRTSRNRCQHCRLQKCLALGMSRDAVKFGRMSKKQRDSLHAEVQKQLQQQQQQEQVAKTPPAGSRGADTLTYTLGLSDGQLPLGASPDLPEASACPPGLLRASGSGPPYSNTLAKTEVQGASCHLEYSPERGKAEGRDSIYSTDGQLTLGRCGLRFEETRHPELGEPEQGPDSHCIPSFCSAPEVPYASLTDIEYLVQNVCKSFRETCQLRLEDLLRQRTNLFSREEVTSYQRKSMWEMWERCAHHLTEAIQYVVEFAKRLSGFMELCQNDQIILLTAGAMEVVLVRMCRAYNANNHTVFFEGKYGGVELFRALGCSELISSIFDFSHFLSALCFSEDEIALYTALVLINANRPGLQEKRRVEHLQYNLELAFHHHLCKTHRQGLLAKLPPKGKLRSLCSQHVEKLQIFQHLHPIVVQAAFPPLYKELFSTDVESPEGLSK
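A Gal4/UAS one-hybrid system in insect cells: metallothionein-promoter Gal4–ROR gamma fusion plus Photinus luciferase reporter. Copper sulfate 700 uM final, 20 hr ambient incubation, luminescent detection after 10 min with reagent.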
VP16 counter: counter-screen for ROR gamma inhibitors: Gal4-VP16 reporter. Drosophila S2 Gal4-VP16 UAS-luciferase, luminescence, 20 h. 310,000 compounds, 3.5% hits. AID 2546. Potency, µM (doses to about 53.6 µM), for inactives: top-dose activity, negative = inhibition, hits mostly inhibitors;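 also: Gal4-VP16 expression switched on by copper sulfate through the metallothionein promoter; potency is read from the fitted curve at half-maximal effect; nearly all actives have a fitted effect of over 50% in size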
TDP1 cell CPT: growth inhibition of DT40 Tdp1-/-;hTDP1 cells with camptothecin (screen for TDP1 inhibitors); chicken DT40 Tdp1-/-;hTDP1 cells + 20 nM CPT, ATP luminescence, 48 h; 420,000 compounds, 12% hits; Potency, µM (highest dose often 46.2 µM), for inactives: at the top dose activity change, negative = growth inhibition, most hits filed as inhibitors; also: potency is read from the fitted curve at half-maximal effect; nearly all actives have a fitted effect of over 55% in size
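Chicken DT40 Tdp1-/- cells complemented with human TDP1, 400 cells/well, exposed to compounds plus 20 nM camptothecin for at least 48 h at 37 C; viability read as ATP content by CellTiter-Glo luminescence.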
DT40 TDP1 no CPT: qHTS for Inhibitors of human tyrosyl-DNA phosphodiesterase 1 (TDP1): qHTS in cells in absence of CPT | DT40 Tdp1-/- hTDP1 cells, no CPT, ATP luminescence, 48 h | Potency, µM (doses to about 46.2 µM), for inactives: at the highest dose activity change, negative = growth inhibition, usual class: inhibitors | 420,000 compounds, 15% hits | AID 686978, 2013; also: potency is read from the fitted curve at half-maximal effect; nearly all actives have a fitted effect of over 55% in size
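Seeded 400 DT40-hTDP1 cells/well (vehicle DMSO, no 20 nM CPT); pinned compounds; ≥48 hr at 37 °C; CellTiter-Glo luminescence as viability measure.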
ELG1 DNA repair: inhibitors of ELG1-dependent DNA repair in HEK293T cells. 330,000 compounds, 2.3% hits. Potency, µM (series often up to 46.1 µM), for inactives: top-dose activity change, negative = inhibition, most hits filed as inhibitors. HEK293T ELG1-luciferase reporter, luminescence, 16 h; DNA damage induced by 5-fluorouridine; also: potency is read from the fitted curve at half-maximal effect; nearly all actives have a fitted effect of over 55% in size
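Quantitative HTS, concentration-response format. 2,000 cells/well co-treated with 5-fluorouridine and compound, 16 hr in 5% CO2 at 37 °C; ONE-Glo luminescence read after 30 min.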
Numbers without * were called inactive; ? = inconclusive; . = no result shown; ! = not confirmed by another sample; [ ] = dose if it differs, or a comment. Most compounds without a hit are left out; they make up all but 21% or so of the library. Unless noted, calls follow the shape of the dose curve; as a rule, active = well fitted curve in the direction sought with a large enough effect; inconclusive = small, poorly fitted or top-dose-only effect, or another doubt; inactive = no such curve, though single readings can be large; an effect the other way counts as inactive or inconclusive. % is scaled to controls: 0 for no effect and ±100 for the full control effect.

SMILES | IL1B secr inh | RORgamma inh | VP16 counter | TDP1 cell CPT | DT40 TDP1 no CPT | ELG1 DNA repair
COCCC(=O)N1CCC(Oc2ccc(C(=O)N3CCCCCCC3)cc2)CC1 | 44.2 | 41.6% | 1.9% | ? | ? | -20.5%
CCc1ccc(-n2c(=O)c3ccc(C(=O)NCCc4ccccc4)cc3n(CC(N)=O)c2=O)cc1 | 12.9 | 26.7% | -21.2% | ? | 20.6µM* | 2.5%
CCOc1ccc(CCNC(=O)c2cc(C)nc3ccccc23)cc1OCC | 25.0 | 28.2% | -13.6% | -29.2% | 0.7% | -8.1%
Cc1nnc2ccc(-c3ccc(NS(=O)(=O)c4ccc(F)cc4F)cc3)nn12 | 65.0 | . | . | -11.1% | ? | ?
O=C(NO)c1ccccc1O | 17.0 | 3.4% | -9.3% | -3.6% | 0.0% | -18.9%
CC(C)(C)Cc1c(-c2ccc(F)cc2)nc2ccc(Cl)cn12 | 43.5 | . | . | ? | 20.6µM* | .
c1ccc2c(c1)OCCOCCOCCOCCO2 | . | -2.5% | -7.2% | . | . | .
COc1cc(C2C(=O)N(C3CCCCC3)CC(=O)N2CCc2ccccc2)ccc1OC(C)C (stereo unspecified) | . | . | . | -24.8% | -27.6% | .
COc1cc(-c2oc3cc(O)ccc3c(=O)c2O)ccc1O | . | 8.7% | -7.8% | 20.6µM* | ? | .
O=C(COc1ccccc1)N[C@@H]1c2ccccc2CC[C@@H]1O | -4.2 | . | . | -1.0% | -16.5% | -1.9%
O=C(CN1C(=O)NC2(CCCCC2)C1=O)Nc1ccc2c(c1)OCCCO2 | ? | . | . | -2.6% | 18.6% | ?
Cc1cc(O)c(-c2cc(C(=O)Nc3ccc(S(=O)(=O)N4CCOCC4)cc3)[nH]n2)cc1C | -104.8* | -2.6% | ? | ? | 18.4µM* | ?
O=C(Cc1csc2nc(-c3ccccc3)cn12)NCc1ccc(F)cc1 | . | . | . | -14.7% | -11.0% | .
Fc1ccc(CNc2nc(-c3ccc(Cl)cc3)cc(C(F)(F)F)n2)cc1 | . | . | . | 23.1µM* | 18.4µM* | .
COc1ccc(CCn2c(=S)[nH]c3cc(C(=O)N4CCOCC4)ccc3c2=O)cc1OC | 42.1 | -3.3% | -6.4%[10 µM] | ? | 18.4µM* | ?
NCCCCCN | . | -22.3% | -13.4% | . | . | .
CC(C)c1ccc(CN(C(=O)/C=C/c2ccco2)C2CCS(=O)(=O)C2)cc1 (stereo unspecified) | -86.0* | 28.6% | 9.7% | ? | ? | -3.7%
CCOc1ccc(-n2c(SCc3nc(-c4cccs4)no3)nnc2-c2ccncc2)cc1 | -20.1 | 2.4% | -6.8% | 5.7% | -28.4% | -17.9%
O=C(c1cnccn1)N1CCC[C@@]2(CCN(c3cccc(-c4ccccc4)c3)C2)C1 | . | 8.7% | -3.6% | ? | ? | .
COC(=O)c1cc(NC(=O)Cn2nc(-c3ccc(C)c(C)c3)ccc2=O)cc(C(=O)OC)c1 | . | . | . | 3.8% | -4.6% | .
COc1ccc(NC(=O)c2cc3ccccc3cc2O)cc1 | -98.9* | 10.8% | -18.2% | ? | ? | ?
O=C(C1CCC1)N1CCc2cc(S(=O)(=O)N3CCN(c4ccccn4)CC3)ccc21 | -3.1 | 32.3% | 12.7% | ? | ? | 18.4µM*
CN(C)c1ccc(CN(C(=O)/C=C/c2ccccc2Cl)C2CCS(=O)(=O)C2)cc1 (stereo unspecified) | -8.8 | ? | -24.6% | ? | 20.6µM* | 0.0%
Cc1nc(-[n+]2nc(-c3ccncc3)nn2-c2ccccc2)sc1C | ? | . | . | 1.46µM* | 1.84µM* | .
COCc1cc(C)nc(OCC(=O)N/N=C/c2ccc(O)cc2O)c1C#N | 50.2 | -41.1% | -2.8% | -1.9% | ? | ?
SMILES | IL1B secr inh | RORgamma inh | VP16 counter | TDP1 cell CPT | DT40 TDP1 no CPT | ELG1 DNA repair
CC(C)C[C@H]1COc2cccc(N3CCN(Cc4ccccc4F)CC3)c2S(=O)(=O)N1 | -11.2 | . | . | ? | 18.4µM* | .
CC[C@H](C)[C@@H](CO)NC(=O)[C@H]1O[C@@H](n2ccc(=O)[nH]c2=O)[C@H](O)[C@@H]1O | 39.8 | . | . | -2.3% | -11.4% | .
Cc1c(C(=O)OCc2nnc(-c3ccccc3)o2)oc2ccccc12 | -11.4 | . | . | -4.0% | -14.1% | -5.9%
COc1cccc(C(=O)Cn2c(Br)nc3c2c(=O)n(C)c(=O)n3C)c1 | 27.6 | 0.2% | -4.6% | ? | 9.2µM* | ?
C#CCn1c(=NC(=O)c2ccc(Cl)s2)sc2cccc(OC)c21 | 34.9 | 2.24µM* | -17.3% | ? | ? | ?
CCN(CC)CCNC(=O)c1ccc(NS(C)(=O)=O)cc1 | . | . | . | -9.2% | -5.1% | .
CCCN(CCC)c1nn2c(=O)c(C(=O)NCc3cccc(OC)c3)cnc2s1 | . | . | . | ? | 16.4µM* | .
Cn1c(=O)c2[nH]c(C=Cc3ccc4c(c3)OCO4)nc2n(C)c1=O | 0.0 | . | . | -14.4% | -15.7% | .
NC(CCc1ccccc1)c1csc(Nc2cnccn2)n1 (stereo unspecified) | -24.4 | . | . | 23.1µM* | 13µM* | .
Cc1cccc(OCC(=O)Nc2cc(C)c(C)cc2O)c1 | 14.6 | 3.55µM* | -28.3% | -5.1% | -21.3% | 12.7%
COc1ccc(NC(=O)c2nc(SC)ncc2Cl)cc1 | 2.4 | 4.6% | -10.7% | -14.1% | 1.5% | 0.1%
CN(Cc1nc(-c2cccnc2)no1)S(=O)(=O)c1ccccc1 | 1.8 | 34.9% | 3.5% | -15.7% | -14.4% | 5.5%
COCC(C)n1c(SCc2nc(N)nc(Nc3ccccc3C)n2)nc2ccccc2c1=O (stereo unspecified) | ? | 15.1% | 2.6% | 16.4µM* | ? | ?
Cc1cc(C)cc(CC(=O)N2CCC2(C)C(=O)NS(=O)(=O)c2ccc(C(C)(C)C)cc2)c1 (stereo unspecified) | 42.2 | . | . | -22.5% | -9.4% | .
Cc1cccc(NC(=O)CN2CCN(C(=O)CNC(=O)Cc3cccc4ccccc34)CC2)c1C | 20.3 | . | . | 23.1µM* | 10.3µM* | -20.3%
COc1ccc(CCNC(=O)c2cc3sccc3n2Cc2ccc(Cl)cc2)cc1OC | . | . | . | 13µM* | 14.6µM* | .
O=c1cc(-c2ccccc2)c2ccc(O)cc2o1 | -59.6* | . | . | -15.6% | ? | .
